Experimental data published in PubChem BioAssay.
Several values for one entry are separate records, joined by “and”; a condition that tells them apart may be missing. Equal entries are not always repeated. Inconclusive results are not listed. Activity calls are given as the source filed them. Unless noted, no stated cut-off is given here; in the data, active means inhibition above about 80%; inactive means the rest.

What was measured:
[1] = viability loss in pontine glioma line – cell-based, SU-DIPG-XVII, MIPE5.0, CellTiter-Glo, qHTS, dose response (AID 1347060; cut-off not given, nearly all actives have AC50 up to about 26 µM); settings: CellTiter-Glo ATP luminescence
[2] = viability loss in pontine glioma line – cell-based, SU-DIPG-XXV, MIPE5.0, CellTiter-Glo, qHTS, dose response (AID 1347065; cut-off not given, nearly all actives have AC50 up to about 26 µM;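 further: cells exposed to compound for 48 hours before ATP readout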); settings: CellTiter-Glo ATP luminescence
[3] = JHH-DIPG-1 glioma cell viability, MIPE5.0 library, CellTiter-Glo luminescence, qHTS (AID 1347067; cut-off not given, nearly all actives have AC50 up to about 26 µM;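 further: cells exposed to compound for 48 hours before readout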); settings: JHH-DIPG-1 glioma viability, CellTiter-Glo ATP luminescence
[4] = growth inhibition of DIPG cells – cell-based, MIPE5.0 library, qHTS (AID 1347068; cut-off not given, nearly all actives have IC50 up to about 30 µM); settings: SU-DIPG-XXV viability
[5] = growth inhibition, single agent or in combination, cell-based, chromothripsis tumors, cisplatin or BGB combos (AID 1671449); settings: LFS_MB_P medulloblastoma cells;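 further: cells exposed for 96 hours; 0% = vehicle DMSO and 100% = killing by high DMSO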
[6] = growth inhibition, single agent and combos, cell-based, chromothripsis tumors, cisplatin or BGB combos (AID 1671450); settings: HDN33 neuroblastoma cells, stronger effect = higher value;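 further: cells exposed to compound for four days; 0% = vehicle DMSO and 100% = cell killing by high DMSO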
[7] = growth inhibition, single agents and combos, ICB984, cell-based, cisplatin or BGB combos, synergistic combos for chromothripsis tumors (AID 1671451; call rule not given here;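 further: cells exposed for 96 hours before readout; 0% = vehicle DMSO and 100% = killing by high DMSO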); settings: ICB984 medulloblastoma cells, drug combinations, stronger effect = higher value
[8] = growth inhibition, single agents and combos, LFS_MB_1R, cell-based, cisplatin or BGB combos, synergistic combos for chromothripsis tumors (AID 1671452); settings: LFS_MB_1R medulloblastoma cells, stronger effect = higher value;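 further: cells exposed for 96 hours before readout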
[9] = growth inhibition, single agents and combos, HTB85, cell-based, BGB or cisplatin IC20 combos, synergistic combos for chromothripsis tumors (AID 1671453); settings: HTB85 osteosarcoma cells, drug combinations, stronger effect = higher value;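 further: cells exposed for 96 hours before readout; 0% = vehicle DMSO and 100% = high DMSO killing control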
[10] = measured here: combination with BGB IC40, at 0.05 µM

## CCCc1nc(C(C)(C)O)c(C(=O)O)n1Cc1ccc(-c2ccccc2-c2nn[nH]n2)cc1
[1]
  outcome: inactive
[2]
  outcome: inactive
[3]
  outcome: inactive
[4]
  outcome: inactive

## CO[C@H]1C=CO[C@@]2(C)Oc3c(C)c(O)c4c(O)c(c5c(nc6cc(C)ccn65)c4c3C2=O)NC(=O)C(C)=CC=C[C@H](C)[C@H](O)[C@@H](C)[C@@H](O)[C@@H](C)[C@H](OC(C)=O)[C@@H]1C
[5]; at 0.5 µM, stronger effect = higher value
  inhibition: -25.7% (inactive) and 0.03% (inactive)
[5]; measured here: combination with BGB IC20, at 0.005 µM
  inhibition: -21% and -12.6%
[5]; measured here: combination with BGB IC40, at 0.005 µM
  inhibition: -15.4% and -21%
[5]; [10]
  inhibition: -19.4% and -36.7%
[5]; measured here: combination with cisplatin, at 0.5 µM, stronger effect = higher value
  inhibition: -19.3% and -0.506%
[5]; measured here: combination with cisplatin, at 5 µM, stronger effect = higher value
  inhibition: -24.8% and 7.24%
[6]; BGB combo, at 5 µM
  inhibition: -5.62% and -13.7%
[6]; at 0.5 µM
  inhibition: -1.69% (inactive) and -3.15% (inactive)
[6]; cisplatin combo, at 5 µM
  inhibition: -20.9% and -12.7%
[6]; measured here: with BGB IC20 combination, at 0.5 µM
  inhibition: 24.2% and -1.36%
[6]; measured here: with cisplatin IC20 combination, at 0.5 µM
  inhibition: -2.79% and 1.82%
[6]; single agent, at 5 µM
  inhibition: -32.3% and -1.92%
[7]; BGB IC20 combo, at 0.005 µM
  inhibition: 0.503% and -4.57%
[7]; BGB IC40 combo, at 0.005 µM
  inhibition: 18.5% and -33.7%
[7]; BGB IC40 combo, at 0.05 µM
  inhibition: -2.72% and 6.47%
[7]; at 0.5 µM
  inhibition: -25.8% (inactive) and -13.5% (inactive)
[7]; cisplatin combo, at 0.05 µM
  inhibition: -2.72% and 3.11%
[7]; cisplatin combo, at 0.5 µM
  inhibition: -37.2% and -4.35%
[7]; cisplatin combo, at 5 µM
  inhibition: -14.1% and -11.2%
[7]; measured here: 5 uM single agent, at 5 µM
  inhibition: -18.1% and 0.267%
[8]; at 0.5 µM
  inhibition: 17.8% (inactive) and -17.4% (inactive)
[8]; [10]
  inhibition: -4.04% and -14.4%
[8]; measured here: combination with cisplatin, at 0.5 µM
  inhibition: -10.1% and -31.8%
[8]; measured here: combination with cisplatin, at 5 µM
  inhibition: -6.72% and -38.3%
[9]; at 0.5 µM
  inhibition: -5.41% (inactive) and -9.58% (inactive)
[9]; measured here: with BGB IC20, at 0.5 µM
  inhibition: -40.5% and -14.9%
[9]; measured here: with BGB IC20, at 5 µM
  inhibition: -22.4% and -7.39%
[9]; measured here: with cisplatin IC20, at 0.5 µM
  inhibition: 16.5% and -6.9%
[9]; measured here: with cisplatin IC20, at 5 µM
  inhibition: 10.3% and 21%
[9]; single agent, at 5 µM
  inhibition: -1.97% and 12.2%
